Shown are actives, neighbours in structure and some others; about 3.4% of the full set was active somewhere.
MEKK2 WT-MEK5 = raises or lowers MEK5 binding to wildtype human MEKK2 PB1 domain. bead flow cytometry, Alexa488-MEK5 binding to MEKK2 WT; actives lie on both sides. 290,000 compounds, 1.1% hits. AID 1531. Q9Y2U5. binding response (% of control), % at 10 µM; in the data active = binding response below about 67% or above about 130%
NTR1 agonist = agonists of human neurotensin receptor NTR1; NTR1-U2OS beta-arrestin-GFP spot imaging, agonist mode; activation, % at 20 µM; 330,000 compounds, 0.17% hits; AID 493036;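 active = activation at or above 40% of the spot to cytoplasm intensity ratio, with at least 20 cells analyzed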;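 also: 0% = DMSO without peptide and 100% = 100 nM NTR1 peptide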
MEKK3 PB1 HTS = modulators (inhibitors or enhancers) of MEK5 binding to human MEKK3 PB1 domain | bead-based flow cytometry, Alexa488-MEK5 binding to MEKK3; actives lie on both sides; 0 = blocked by unlabeled MEK5, 100 = vehicle | binding response (% of control), % at 10 µM | 290,000 compounds, 1.4% hits | AID 1529;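 active = binding response more than 3 SD above or below the average of its plate-row segment, actives on both sides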;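 also: Alexa488 bead fluorescence after subtracting the streptavidin-only scavenger bead signal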
Target sequence (Q99759 whole entry, looked up, the tested form may be a part): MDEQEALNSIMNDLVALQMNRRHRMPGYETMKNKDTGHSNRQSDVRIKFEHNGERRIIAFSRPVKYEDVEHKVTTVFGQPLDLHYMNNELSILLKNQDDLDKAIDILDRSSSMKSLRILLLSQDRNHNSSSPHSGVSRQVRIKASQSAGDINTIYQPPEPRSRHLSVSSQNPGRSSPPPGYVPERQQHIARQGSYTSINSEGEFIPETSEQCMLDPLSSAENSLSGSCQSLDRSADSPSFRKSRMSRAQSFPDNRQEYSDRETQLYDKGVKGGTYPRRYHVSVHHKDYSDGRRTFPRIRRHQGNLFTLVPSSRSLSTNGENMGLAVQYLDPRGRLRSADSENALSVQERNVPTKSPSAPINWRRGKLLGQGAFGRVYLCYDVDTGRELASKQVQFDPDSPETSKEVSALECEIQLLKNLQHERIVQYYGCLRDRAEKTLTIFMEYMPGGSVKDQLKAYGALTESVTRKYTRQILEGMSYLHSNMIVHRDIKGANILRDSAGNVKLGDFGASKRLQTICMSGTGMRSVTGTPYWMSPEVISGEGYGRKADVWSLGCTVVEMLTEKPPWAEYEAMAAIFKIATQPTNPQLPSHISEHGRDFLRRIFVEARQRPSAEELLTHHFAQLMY
ANO1 block = mouse TMEM16A channel inhibition, primary screen; Q8BHY3; HEK293 TMEM16A/YFP iodide influx fluorescence, ionomycin; normalized B-score (activity score, 25-100; higher = stronger inhibition) at 10 µM; 310,000 compounds, 1.2% hits;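 active = ratio plate-corrected score three or more library SD toward inhibition, starting fluorescence score within five deviations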;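 also: score derived from kinetic fluorescence span divided by baseline fluorescence per well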
ANO1 activ = activators or potentiators of mouse TMEM16A chloride channel; Q8BHY3; B-score at 10 µM; HEK293 TMEM16A/YFP-H148Q/I152L, iodide quench fluorescence; hits give low values; 340,000 compounds, 0.3% hits;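 active = fluorescence-ratio B-score plate-corrected deviation score at least 3 library SD below zero, with starting fluorescence score within 5 deviations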;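 also: channel opened by trigger with iodide after compound preincubation; score built on the fluorescence ratio of max minus min over baseline; more negative score means more quench and so TMEM16A activation or potentiation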
MEKK2mut PB1 HTS = signal of MEK5 binding to mutant human MEKK2 PB1 domain. AID 1530. percent response, % at 10 µM. 290,000 compounds, 0.35% hits. bead flow cytometry, Alexa488-MEK5 binding to MEKK2 mutant; in the data active = percent response above about 24%, passing the limit was not always enough
TMEM16A reconf = TMEM16A (mouse) chloride channel inhibition, re-confirmation. shares compounds with ANO1 block. HEK293 TMEM16A/YFP-H148Q, iodide quench fluorescence; ionomycin added to raise cell calcium. inhibition, % at 10 µM. 2,300 compounds, 39% hits;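 active = mean duplicate percent inhibition, scaled so buffer wells are 0 and the reference blocker 100, over three buffer SD above buffer mean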
HEK293 Ca mobil = counter-screen for TMEM16A inhibitors: effect on calcium mobilization. shares compounds with ANO1 block. TMEM16A/YFP HEK293, Fluo4 calcium mobilization. calcium response (% of ionomycin), % at 10 µM. 2,300 compounds, 2% hits. AID 652231;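 active = duplicate-averaged calcium signal over 20% of the ionomycin maximum, relative to buffer baseline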;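 also: each well's signal is peak minus trough fluorescence divided by its pre-addition baseline; 0% = buffer wells and 100% = ionomycin wells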
YFP-HEK293 quench = acts in parental YFP-HEK293 cells lacking TMEM16A, counter-screen. 2,300 tested, under 10 active. YFP ratio F(max-min)/F0 at 10 µM. shares compounds with ANO1 block. AID 652233. iodide YFP quench, ionomycin;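 active = yellow fluorescent protein signal ratio exceeding the buffer control mean by over 5 SD of those controls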;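 also: ratio is mean of duplicate wells from kinetic YFP trace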
ClC-1 rat inh = selectivity of TMEM16A inhibitors: inhibition of rat ClC-1 chloride channel | shares compounds with ANO1 block | CHO ClC-1-YFP, iodide influx fluorescence quench; iodide control reads 0, buffer control 100 | ratio percent, % at 10 µM | 2,300 tested, under 10 active;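 active = duplicate-mean ratio percent above the mean of iodide-only control wells, which defines zero, plus 5 of their SD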;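 also: higher percent means stronger block of ClC-1 iodide influx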
Numbers without * were called inactive; i = inactive; x = no result given.

SMILES | MEKK2 WT-MEK5 | NTR1 agonist | MEKK3 PB1 HTS | ANO1 block | ANO1 activ | MEKK2mut PB1 HTS | TMEM16A reconf | HEK293 Ca mobil | YFP-HEK293 quench | ClC-1 rat inh
CCC1CCCCN1CC(=O)Nc1cc(OC)c(OC)cc1C#N (stereo unspecified) | 98.0 | x | 101.0 | x | i | -7.0 | x | x | x | x
COc1ccc(C(=O)Nc2ccc(S(=O)(=O)N3CCc4ccccc43)cc2)cc1 | 117.0 | 4.5 | 58.0 | 100* | i | 6.0 | 34.0%* | i | -1.07 | -10.5
CC(C)Cc1csc(NC(=O)c2ccc(Cl)cc2)c1C(=O)O | 112.0 | 3.6 | 101.0 | 25* | i | 10.0 | 39.0%* | i | -0.808 | -5.0
CCOC(=O)C(C)On1c(-c2ccccc2)nc2ccc([N+](=O)[O-])cc21 (stereo unspecified) | 99.0 | -0.1 | 104.0 | i | i | 0.0 | x | x | x | x
Cc1cc(C)nc(N2CCN(c3ncnc4c3cnn4Cc3ccc(Cl)cc3Cl)CC2)n1 | 110.0 | 3.4 | 118.0 | 100* | x | 4.0 | 28.5%* | i | -1.03 | -20.0
CCn1c(=O)c(C(=O)NNC(=O)c2ccccc2F)c(O)c2ccccc21 | 98.0 | 2.6 | 100.0 | 25* | i | 1.0 | 22.0%* | 48.5%* | -1.19 | -5.5
CCN(CC)C(=O)Cn1cc(C(=O)C(=O)NCc2ccccn2)c2ccccc21 | 105.0 | 2.3 | 100.0 | i | i | -3.0 | x | x | x | x
O=C(Nc1ccccc1N1CCOCC1)c1ccccc1NS(=O)(=O)c1ccc(F)c(F)c1 | 109.0 | -1.8 | 106.0 | 100* | i | 4.0 | 31.0%* | i | -1.04 | -9.0
c1ccc(COc2ccc3nocc3c2)cc1 | x | 0.0 | x | i | i | x | x | x | x | x
Cc1[nH]c2ccccc2c1SCC(=O)O | 96.0 | -1.2 | 87.0 | i | i | -2.0 | x | x | x | x
CCCSc1ccc2nc(-c3ccccc3)cn2c1 | 98.0 | 4.3 | 102.0 | i | i | 3.0 | x | x | x | x
O=C(/C=C/c1ccccc1)N/C(=C/c1ccccc1)C(=O)N1CCCCC1 | 103.0 | -3.5 | 107.0 | i | i | 6.0 | x | x | x | x
CCCOc1ccc(-c2nc(SCc3ccccc3)[nH]c(=O)c2C#N)cc1OC | 94.0 | 4.0 | 95.0 | 100* | i | 3.0 | 29.5%* | i | -1.15 | -4.5
CC(C)OCCCn1c(=NC(=O)c2ccncc2)c(C#N)cc2c(=O)n3ccccc3nc21 | 103.0 | 6.8 | 101.0 | 25* | i | 1.0 | i | 27.5%* | -1.13 | -14.0
COc1ccc(NC(=O)c2cccc(S(=O)(=O)N3CCc4ccccc43)c2)cn1 | 102.0 | 5.4 | 100.0 | 25* | i | -4.0 | i | i | -1.09 | -16.0
COc1cccc(CN(C)C(=O)CNC(=O)c2sc3ccccc3c2Cl)c1OC | x | 2.3 | x | 25* | i | x | i | i | -1.03 | -2.5
COc1ccc(C2=NOC(CNC(=S)N3CCOCC3)C2)cc1 (stereo unspecified) | 91.0 | -0.8 | 88.0 | i | i | -9.0 | x | x | x | x
CCCc1cc(=O)n2[nH]cc(-c3ccc(Cl)cc3)c2n1 | 90.0 | 4.4 | 91.0 | 100* | i | -4.0 | i | i | -0.927 | -13.5
COc1cc2[nH]c(=O)c(C(=O)NCc3ccc(F)cc3)c(O)c2cc1OC | 108.0 | 0.0 | 105.0 | i | i | 9.0 | x | x | x | x
COc1ccc(CN2CC(C(=O)NCc3ccccn3)CC2=O)cc1 (stereo unspecified) | 99.0 | -0.4 | 102.0 | 100* | i | 4.0 | i | i | -1.14 | -20.0
O=C(Nc1nc(-c2cc(Cl)sc2Cl)cs1)c1ccc(Br)s1 | 99.0 | 0.0 | 98.0 | 25* | i | -1.0 | i | i | -1.03 | -11.0

Assay outcomes deposited in PubChem BioAssay by several laboratories.
